Sampled rows, rich in hits. Any-hit rate of the full collection: about 2.1%.
Platelet DG rel: platelet dense granule release activity; human platelet-rich plasma, SFLLRN dense granule ATP release, luminescence; inhibition, %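 (compounds screened at 7.5 µM in platelet-rich plasma)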; 300,000 tested, 0.22% active; AID 1663;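 active = mean replicate score, as percent of positive control, at or above 50; inconclusive = mean below 50 but at least one replicate at or above 50; inactive = mean and every replicate below 50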
KLF5 inh: kruppel-like factor 5 inhibition. DLD-1 KLF5 promoter-luciferase reporter, luminescence. inhibition, % at 5 µM. 290,000 tested, 0.23% active. AID 1700;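 active = inhibition above a per-plate limit of that plate's mean compound inhibition plus 3 SD, cut at about 60% in these data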;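 note: 0% = DMSO wells and 100% = LY294002 at 200 µM; higher means less KLF5 promoter-driven luciferase light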
HIF act: HIF pathway transcriptional activation. activation, % at 7.5 µM (by protocol). 300,000 tested, 0.32% active. U2OS HRE-luciferase reporter, luminescence; normalized: DMSO 0%, desferrioxamine 100%. AID 1910;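 active = mean activation of at least 10% of the iron chelator positive control signal, with at least half of replicates also reaching 10%; inconclusive = mean and replicate majority disagree about reaching 10%; inactive = mean and most replicates under 10%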
Wee1 stabilizer: blocks degradation of human Wee1 kinase | 220,000 tested, 1.2% active | reporter increase, % at 5 µM | AID 1321 | HeLa Luc-Wee1K328M stability, luciferase luminescence; 100% = proteasome inhibitor MG132 effect;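 active = activation above the mean of all tested compounds plus 3 SD, set per screening run, cut at about 8.8% in these data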;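 note: cells exposed to compound for 20 h before luminescence read; 0% = DMSO alone and 100% = MG132 at 30 µM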
Target sequence (P30291 whole entry K328M): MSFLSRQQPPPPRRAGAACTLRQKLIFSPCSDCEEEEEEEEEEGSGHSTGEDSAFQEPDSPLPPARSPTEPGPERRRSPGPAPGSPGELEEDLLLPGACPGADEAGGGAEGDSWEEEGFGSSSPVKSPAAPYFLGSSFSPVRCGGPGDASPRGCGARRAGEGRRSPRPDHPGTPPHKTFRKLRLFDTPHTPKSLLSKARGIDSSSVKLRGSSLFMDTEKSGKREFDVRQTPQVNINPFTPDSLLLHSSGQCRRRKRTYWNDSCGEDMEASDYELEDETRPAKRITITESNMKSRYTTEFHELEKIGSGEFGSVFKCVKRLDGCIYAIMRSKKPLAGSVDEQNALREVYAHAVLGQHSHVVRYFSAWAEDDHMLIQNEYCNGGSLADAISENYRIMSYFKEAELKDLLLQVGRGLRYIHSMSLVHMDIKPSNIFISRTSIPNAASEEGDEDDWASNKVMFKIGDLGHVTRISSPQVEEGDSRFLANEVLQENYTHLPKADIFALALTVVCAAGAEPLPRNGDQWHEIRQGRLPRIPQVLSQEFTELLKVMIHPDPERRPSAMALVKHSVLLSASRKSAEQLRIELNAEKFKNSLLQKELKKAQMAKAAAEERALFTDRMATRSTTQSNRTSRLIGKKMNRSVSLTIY
aSyn 5UTR inh: MLPCN primary screen, SNCA 5' untranslated region | alpha-synuclein 5'UTR reporter, inhibitor activity | inhibition, % (tested at 7.5 µM) | 300,000 tested, 0.82% active | AID 1813; in the data active = inhibition above about 60%; inconclusive = no clear call, values can overlap the other calls;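 note: H4 neuroglioblastoma cells stably carrying SNCA 5'UTR luciferase fusion; 0% = DMSO wells and 100% = positive control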
* marks the source's active call; other numbers are inactive results.

Results for O=C(N/N=C/c1ccccc1O)c1cccc(C(F)(F)F)c1 ?
Platelet DG rel: 18; KLF5 inh: -11; HIF act: 41*; Wee1 stabilizer: 2; aSyn 5UTR inh: 82*

What do the screens show for `CCCCn1nc(C(=O)Nc2nc3c(s2)CCCC3)c2ccccc2c1=O`?
Platelet DG rel: -2; KLF5 inh: 11; HIF act: 0; Wee1 stabilizer: 2; aSyn 5UTR inh: 28

Results for COc1ccc(OC)c2c1C(=O)C(Cl)=C(Cl)C2=O ?
Platelet DG rel: 66*; KLF5 inh: 7; HIF act: -6; Wee1 stabilizer: 6; aSyn 5UTR inh: -89

Results for CCOC(=O)C1CCN(C(=O)Cn2nc(C)n3c(cc4cc(C)ccc43)c2=O)CC1 ?
Platelet DG rel: -9; KLF5 inh: -21; HIF act: 0; aSyn 5UTR inh: 13

How did Cc1onc(-c2ccccc2)c1C(=O)Nc1cc(C(F)(F)F)ccc1N1CCOCC1 do in these assays?
Platelet DG rel: -4; KLF5 inh: 44; HIF act: -2; Wee1 stabilizer: 2; aSyn 5UTR inh: 29

What do the screens show for `O=C(c1cc(COc2ccc(F)c(F)c2)on1)N1CCN(C/C=C/c2ccccc2)CC1`?
Platelet DG rel: -1; KLF5 inh: -13; HIF act: 0; aSyn 5UTR inh: 20

What do the screens show for `c1ccc(CN=C2NN=C(c3cc4ccccc4o3)CS2)cc1`?
Platelet DG rel: 24; KLF5 inh: -33; HIF act: 1; Wee1 stabilizer: 0; aSyn 5UTR inh: -7

How did O=C(c1ccc(OC2CCN(Cc3ccc(F)cc3)CC2)cc1)N1CCCC1 do in these assays?
Platelet DG rel: -7; KLF5 inh: -27; HIF act: 53*; aSyn 5UTR inh: -2

What do the screens show for `COc1cc(C2NC(=O)NC(C)=C2C(=O)OCC2CCCCC2)ccc1O` (centres undefined)?
Platelet DG rel: 7; KLF5 inh: -19; HIF act: 0; aSyn 5UTR inh: 5

How did COc1cccc(CN2CCNC(=O)C2CC(=O)NCCCN2CCCC2=O)c1 (centres undefined) do in these assays?
Platelet DG rel: -35; KLF5 inh: -34; HIF act: 0; aSyn 5UTR inh: 3

How did CN(C)CCn1cnc2c(c1=N)C(c1ccccc1)c1ccc3ccccc3c1O2 (centres undefined) do in these assays?
Platelet DG rel: 3; KLF5 inh: -13; HIF act: -11; aSyn 5UTR inh: 90*

How did CCOc1ccccc1CNS(=O)(=O)c1ccc(-c2cnc(C3CC3)o2)cc1 do in these assays?
Platelet DG rel: -3; KLF5 inh: 35; HIF act: -1; aSyn 5UTR inh: 74*

What do the screens show for `CCOC(=O)C1=NN(C(=O)c2cccc(Br)c2)C(O)(C(C)(C)C)C1` (centres undefined)?
Platelet DG rel: 1; KLF5 inh: -35; HIF act: 0; Wee1 stabilizer: 3; aSyn 5UTR inh: 105*

How did N/C(=N\N=C\c1ccc([N+](=O)[O-])cc1)c1nonc1N do in these assays?
Platelet DG rel: 33; KLF5 inh: -109; HIF act: 1; Wee1 stabilizer: 2; aSyn 5UTR inh: -154

Results for Cc1csc(N/N=C/c2ccc([N+](=O)[O-])cc2)n1 ?
Platelet DG rel: -3; KLF5 inh: -103; HIF act: 1; aSyn 5UTR inh: -148

What do the screens show for `CCOc1ccc2nc(NC(=O)C34CC5CC(CC(NC(C)=O)(C5)C3)C4)sc2c1`?
Platelet DG rel: -13; KLF5 inh: -111; HIF act: 2; aSyn 5UTR inh: -132

Results for CCCCCCn1nc(C(=O)Nc2nc3c(s2)CCCC3)c2ccccc2c1=O ?
Platelet DG rel: 5; KLF5 inh: -10; HIF act: 10*; Wee1 stabilizer: -1; aSyn 5UTR inh: 9

Results for COC(=O)CCN(C(=O)c1ccc(C)c([N+](=O)[O-])c1)c1ccccn1 ?
Platelet DG rel: 1; KLF5 inh: -7; HIF act: -1; Wee1 stabilizer: 10.0*; aSyn 5UTR inh: 2

How did Nc1[nH]n2c(=O)cc(-c3ccccc3)nc2c1N=Nc1ccccc1 do in these assays?
Platelet DG rel: -55; KLF5 inh: -10; HIF act: 0; Wee1 stabilizer: 2; aSyn 5UTR inh: 68*

What do the screens show for `CCC(=O)NCc1cc(-c2nn(C)c(=O)c3ccccc23)ccc1C`?
Platelet DG rel: -4; KLF5 inh: 2; HIF act: 1; Wee1 stabilizer: 2; aSyn 5UTR inh: 13

How did Cc1ccc(N(CC(=O)NC2CC2)S(=O)(=O)c2ccccc2)c(C)c1 do in these assays?
Platelet DG rel: -10; KLF5 inh: -5; HIF act: -1; aSyn 5UTR inh: 7

Results for C(=N\Nc1nc2ccccc2s1)/c1ccccn1 ?
Platelet DG rel: 24; KLF5 inh: 49; HIF act: -1; Wee1 stabilizer: -4; aSyn 5UTR inh: 101*

What do the screens show for `N/C(=N/OC(=O)c1ccccc1Cl)c1nonc1N`?
Platelet DG rel: 54*; KLF5 inh: -27; HIF act: 0; Wee1 stabilizer: 0; aSyn 5UTR inh: -85

What do the screens show for `CCc1ccccc1NC(=S)N1N=CCC1c1ccccc1` (centres undefined)?
Platelet DG rel: 1; KLF5 inh: -27; HIF act: 0; Wee1 stabilizer: 8.8*; aSyn 5UTR inh: -71

Results for CCCCc1ccc(NC(=S)N2CCCC2)cc1 ?
KLF5 inh: -66

What do the screens show for `c1ccc(-n2cc(CN3CCC(N4CCOCC4)CC3)c(-c3ccc4c(c3)OCO4)n2)cc1`?
Platelet DG rel: 2; KLF5 inh: -21; HIF act: 0; Wee1 stabilizer: -3; aSyn 5UTR inh: -4

What do the screens show for `COc1ccc(NC(=O)CCS(=O)(=O)c2ccc3nc(C)sc3c2)cc1OC`?
Platelet DG rel: 74*; KLF5 inh: -7; HIF act: 0; aSyn 5UTR inh: 10

Results for CCOC(=O)Cc1nnc(NC(=O)CSc2nnc3c(n2)[nH]c2ccccc23)s1 ?
Platelet DG rel: 2; KLF5 inh: -36; HIF act: 0; Wee1 stabilizer: 1; aSyn 5UTR inh: 7

Results for CCOc1ccc(C(=O)NCC(=O)NC(C)CCc2ccccc2)cc1OCC (centres undefined) ?
Platelet DG rel: -5; KLF5 inh: -12; HIF act: 0; aSyn 5UTR inh: 36

Results for C(=N\Nc1nc2ccccc2s1)/c1ccc2c(c1)OCO2 ?
Platelet DG rel: 2; KLF5 inh: -113; HIF act: 2; Wee1 stabilizer: 5; aSyn 5UTR inh: -190

How did Cc1ccc(N2C(=O)N(CC(=O)Nc3cc(Cl)ccc3C)C(=O)C2C)cc1 (centres undefined) do in these assays?
Platelet DG rel: 7; HIF act: 0; aSyn 5UTR inh: 5

How did Cc1nc2ccc(NC(=O)c3nn(CC(C)C)c(=O)c4ccccc34)cc2s1 do in these assays?
Platelet DG rel: 5; KLF5 inh: 20; HIF act: 1; Wee1 stabilizer: 2; aSyn 5UTR inh: 53

Results for O=C(CN1CCCC1)N1CCCc2ccccc21 ?
Platelet DG rel: 2; KLF5 inh: -33; HIF act: -1; Wee1 stabilizer: 2; aSyn 5UTR inh: 20

What do the screens show for `COC(=O)C1=C(C)N(Cc2ccc(OC)cc2)C(=O)C1`?
Platelet DG rel: -4; KLF5 inh: 2; HIF act: 223*; Wee1 stabilizer: -2; aSyn 5UTR inh: 4

Assay outcomes: PubChem BioAssay, several laboratories
